For assay [1], the target named is T1, Tyrosine-protein phosphatase non-receptor type substrate 1 (Homo sapiens) + Leukocyte surface antigen CD47 (Homo sapiens) (UniProt P78324+Q08722). Description: CD47-SIRPalpha protein protein interaction - LANCE assay qHTS validation (AID 1347057; active = well fitted curve in the direction sought with a large enough effect in the signal ratio, with a control signal flat, not every such curve was filed as active; the % refers to the signal ratio; also: series mostly up to about 38 µM). In short, it runs like this: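 First, His-tagged CD47 and Eu-labelled anti-His antibody met the compound for 30 min; next, site-specifically biotinylated SIRPalpha was added for 30 min; finally streptavidin-APC was added before reading the TR-FRET ratio.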
T1 sequence (P78324 whole entry, looked up): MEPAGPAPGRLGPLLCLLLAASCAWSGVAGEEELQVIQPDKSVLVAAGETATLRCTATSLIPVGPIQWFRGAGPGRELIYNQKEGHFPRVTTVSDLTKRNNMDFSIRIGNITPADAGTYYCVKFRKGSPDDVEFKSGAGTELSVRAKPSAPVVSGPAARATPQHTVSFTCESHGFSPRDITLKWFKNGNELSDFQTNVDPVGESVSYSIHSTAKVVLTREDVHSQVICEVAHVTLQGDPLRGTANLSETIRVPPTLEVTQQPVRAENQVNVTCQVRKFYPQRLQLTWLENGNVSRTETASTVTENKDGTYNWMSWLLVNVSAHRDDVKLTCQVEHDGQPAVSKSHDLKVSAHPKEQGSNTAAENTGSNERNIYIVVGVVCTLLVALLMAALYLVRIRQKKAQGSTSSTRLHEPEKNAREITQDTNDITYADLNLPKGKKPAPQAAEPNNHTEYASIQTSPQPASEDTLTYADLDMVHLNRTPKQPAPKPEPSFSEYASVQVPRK
T1 sequence (Q08722 whole entry, looked up): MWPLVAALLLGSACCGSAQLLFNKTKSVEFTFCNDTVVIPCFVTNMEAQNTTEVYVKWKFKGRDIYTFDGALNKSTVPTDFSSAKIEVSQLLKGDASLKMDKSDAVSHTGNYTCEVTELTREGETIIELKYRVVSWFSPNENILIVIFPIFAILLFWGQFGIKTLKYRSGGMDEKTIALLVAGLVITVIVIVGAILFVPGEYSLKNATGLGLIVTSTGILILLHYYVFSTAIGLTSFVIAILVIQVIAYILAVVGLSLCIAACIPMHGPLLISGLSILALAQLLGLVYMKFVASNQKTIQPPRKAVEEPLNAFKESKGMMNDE

The target of assay [2] is T1, Tyrosine-protein phosphatase non-receptor type substrate 1 (Homo sapiens) + Leukocyte surface antigen CD47 (Homo sapiens). Description: CD47-SIRPalpha protein protein interaction - HTRF assay qHTS validation (AID 1347058; active = well fitted curve in the direction sought with a large enough effect in the signal ratio, not every such curve was filed as active; the % refers to the signal ratio; also: series mostly up to about 38 µM). In short, it runs like this:
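TR-FRET read (Ch1/Ch2 ratio) of soluble extracellular CD47 and Avi-biotinylated SIRPalpha domains in PBS pH 7.4 with 0.05% IGEPAL; 7-point compound titration. Sequential 30 min room-temperature steps; non-biotinylated SIRPalpha as control inhibitor.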
A general note: Time-resolved FRET reads energy transfer from a long-lived donor to a nearby acceptor.

Assay [3] has the same target. Description: CD47-SIRPalpha protein protein interaction - Alpha assay qHTS validation (AID 1347059).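 Also: bead proximity luminescence from CD47 binding SIRPalpha after compound preincubation with SIRPalpha.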 Summed up:
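Soluble extracellular domains: Avi-tag biotinylated SIRPalpha (25 nM) preincubated 30 min RT with compound, then 6His-CD47 (12.5 nM) 30 min; Ni-NTA acceptor and streptavidin donor beads (10 ug/mL) 30 min, AlphaScreen read. PBS pH 7.4, 0.05% IGEPAL.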
Background: Quantitative high-throughput screening tests each substance at several concentrations.

In assay [4] the target is Parathyroid hormone/parathyroid hormone-related peptide receptor (Homo sapiens) (UniProt Q03431). Description: qHTS for PTHR1 Agonists: Optimization Screen against the NCGC LOPAC library (AID 1347079).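 Also: GloSensor cAMP luminescence in HEK-293 GP2 cells expressing human PTHR1 with IBMX.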 Also: potency is read from the fitted curve at half-maximal effect. Summed up:
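Agonist readout: GloSensor cAMP luminescence, read after 15 min at room temperature. HEK-293-derived GP2 line carries PTHR1; compounds tested as a titration for 1 hr at 37C in presence of IBMX. M-PTH (1-15) served as control.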

The target in assay [5] is N-terminal Xaa-Pro-Lys N-methyltransferase 1 (Homo sapiens) (UniProt Q9BV86). Description: qHTS Assay for Inhibitors of N-terminal methyltransferase 1 (NTMT1): LOPAC validation of the NTMT1 SAHH-coupled ThioGlo3 Assay (AID 1347143). Also: nearly all actives have a fitted effect of over 70% in size. Also: potency is read from the fitted curve at half-maximal effect. Summed up: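 Fluorescence read-out (excitation 340nm, emission 450nm) of SAH-derived thiol, measured via SAHH coupling and ThioGlo3, taken immediately and after a 30 min room-temperature reaction, then normalized to the background read. Enzyme: NTMT1 at 125nM; cofactor SAM 100uM in the added reagent.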
N-terminal Xaa-Pro-Lys N-methyltransferase 1 (Homo sapiens), sequence (Q9BV86 whole entry, looked up): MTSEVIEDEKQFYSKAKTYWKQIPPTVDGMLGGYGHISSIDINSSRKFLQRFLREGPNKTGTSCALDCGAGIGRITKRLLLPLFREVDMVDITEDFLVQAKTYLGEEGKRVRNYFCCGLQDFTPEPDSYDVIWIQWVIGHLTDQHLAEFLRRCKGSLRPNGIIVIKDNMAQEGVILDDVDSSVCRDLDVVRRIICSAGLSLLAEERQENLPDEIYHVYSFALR

The test system of assay [6] is Zika virus NS2B-NS3 protease (unlinked). Description: Optimization of GU AMC qHTS for Zika virus inhibitors: Unlinked NS2B-NS3 protease assay (AID 1347151). Also: nearly all actives have a fitted effect of over 80% in size. Also: potency is read from the fitted curve at half-maximal effect. In short, it runs like this: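 Noncovalent NS2B hydrophilic domain–NS3 protease complex (25 nM final) in 10 mM Tris-HCl pH 8.0, 0.01% Tween 20; AMC substrate, room temperature 15 min (~20% conversion); fluorescence change normalized, 4-parameter Hill fit.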

Assay [7] deals with Zika virus NS2B-NS3 protease. Description: Primary screen GU AMC qHTS for Zika virus inhibitors (AID 1347154). Also: nearly all actives have a fitted effect of over 70% in size. Summed up:
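Unlinked Zika NS2B hydrophilic domain/NS3 protease domain noncovalent complex (25 nM final) in 10 mM Tris-HCl pH 8.0, 0.01% Tween 20, with AMC peptide substrate. Fluorescence (ex 340, em 450 nm) change over 15 min, room temperature; percent inhibition fitted to 4-parameter Hill equation.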

Results filed as inconclusive are left out. Active and inactive are the calls of the source. Unless noted, calls follow the shape of the dose curve; as a rule, active = well fitted curve in the direction sought with a large enough effect; inconclusive = small, poorly fitted or top-dose-only effect, or another doubt; inactive = no such curve, though single readings can be large; an effect the other way counts as inactive or inconclusive.

Parathyroid hormone/parathyroid hormone-related peptide receptor (Homo sapiens), sequence (Q03431 whole entry, looked up): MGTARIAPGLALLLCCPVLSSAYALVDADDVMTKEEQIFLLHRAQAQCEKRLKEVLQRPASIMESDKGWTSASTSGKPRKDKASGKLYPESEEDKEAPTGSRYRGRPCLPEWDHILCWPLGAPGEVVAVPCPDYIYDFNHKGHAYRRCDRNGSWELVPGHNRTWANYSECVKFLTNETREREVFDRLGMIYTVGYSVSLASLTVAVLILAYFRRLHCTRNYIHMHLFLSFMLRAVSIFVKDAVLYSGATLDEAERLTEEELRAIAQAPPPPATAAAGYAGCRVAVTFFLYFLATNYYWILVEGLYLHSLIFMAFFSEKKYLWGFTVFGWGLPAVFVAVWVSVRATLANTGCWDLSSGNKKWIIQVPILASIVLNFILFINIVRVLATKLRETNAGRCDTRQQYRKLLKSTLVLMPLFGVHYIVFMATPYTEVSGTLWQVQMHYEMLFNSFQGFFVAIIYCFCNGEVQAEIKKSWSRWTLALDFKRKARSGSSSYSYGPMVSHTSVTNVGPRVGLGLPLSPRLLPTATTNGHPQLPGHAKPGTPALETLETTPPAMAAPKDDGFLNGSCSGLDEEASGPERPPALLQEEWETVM

Turning to `O=c1[nH]c2cc(Cl)ccc2c(O)c1-c1ccc(Oc2ccccc2)cc1`, the Potency result in assay [1], in assay [3], in assay [4] and in assay [5] was “inactive” each time. In assay [2], the outcome was inactive.

As to `O=C(O)Cc1c[nH]c2ccc(O)cc12`, the Potency result in assay [1], in assay [3] and in assay [4] was “inactive” in each case. The outcome in assay [2] was inactive. Moreover, the Potency in assay [5] was 56.2 µM (active).

As to `Nc1nc2c(nc(Br)n2C2OC3COP(=O)(O)O[C@@H]3C2O)c(=O)[nH]1` (some centres undefined), the Potency result in assay [1], in assay [3], in assay [4] and in assay [5] was “inactive” throughout. Moreover, the result in assay [2] was inactive.

As for `C#CC(N)CCC(=O)O` (centres undefined), the Potency result in assay [1], in assay [3], in assay [4], in assay [5] and in assay [6] was “inactive” throughout. Also, the result in assay [2] was inactive.

With `OC[C@H]1NC[C@@H](O)[C@@H]1O`, the Potency entry in assay [1], in assay [3], in assay [4] and in assay [5] was “inactive” throughout. For the same compound, in assay [2], the outcome was inactive.

On to `CC(=O)[C@H]1CCC2C3CC=C4C[C@@H](OS(=O)(=O)O)CC[C@]4(C)C3CC[C@@]21C` (some centres undefined), for which the Potency entry in assay [1], in assay [3], in assay [4], in assay [5] and in assay [6] was “inactive” throughout. The result in assay [2] was inactive.

Turning to `O=C(O)C1CCNCC1`, the Potency result in assay [1], in assay [3], in assay [4], in assay [5] and in assay [6] was “inactive” each time. The outcome in assay [2] was inactive.

In the case of `N[C@H](C(=O)O)[C@H](Cc1ccccc1)C(=O)O`, the Potency result in assay [1], in assay [3], in assay [4], in assay [5] and in assay [6] was “inactive” each time. In assay [2], the result was inactive.

With `NC1(C(=O)O)CC1`, the Potency result in assay [1], in assay [3], in assay [4], in assay [5] and in assay [6] was “inactive” throughout. In assay [2], the result was inactive.

For `C[C@@H](NCCc1ccc(O)cc1)[C@@H](O)c1ccc(O)cc1`, the Potency result in assay [1], in assay [3], in assay [5] and in assay [6] was “inactive” in each case. Besides, the outcome in assay [2] was inactive. In addition, the Potency in assay [4] was 2.38 µM (active).

In the case of `O=C(c1ccc2c(c1)OCCO2)N1CCCCC1`, the Potency result in assay [1], in assay [3], in assay [4], in assay [5] and in assay [6] was “inactive” each time. For the same compound, in assay [2], the outcome was inactive.

Take `N[C@H](C(=O)O)[C@H](O)C(=O)O`: the Potency entry in assay [1], in assay [3], in assay [4], in assay [5], in assay [6] and in assay [7] was “inactive” throughout. In addition, in assay [2], the outcome was inactive.

As for `c1ccc2c(c1)CC(N1CCN(c3cccc4c3OCCO4)CC1)C2`, the Potency entry in assay [1], in assay [3], in assay [4], in assay [5] and in assay [6] was “inactive” throughout. Further, in assay [2], the result was inactive.

For `O=c1oc(Cl)c(Cl)c2ccccc12`, the Potency result in assay [1], in assay [3], in assay [4] and in assay [6] was “inactive” each time. The outcome in assay [2] was inactive. Further, the Potency in assay [5] was 50.1 µM (active).

For `Cc1nc2n(c(=O)c1CCN1CCC(c3noc4cc(F)ccc34)CC1)CCCC2O` (centres undefined), the Potency entry in assay [1], in assay [3], in assay [4], in assay [5] and in assay [6] was “inactive” in each case. The result in assay [2] was inactive.

As to `Cc1cc2c(cc1Cl)N(C(=O)Nc1ccnc3ccccc13)CC2`, the Potency result in assay [1], in assay [3], in assay [4], in assay [5] and in assay [6] was “inactive” each time. In assay [2], the outcome was inactive.

Turning to `N[C@@H](CCC(=O)N[C@H](CSN=O)C(=O)NCC(=O)O)C(=O)O`, the Potency result in assay [1], in assay [3], in assay [4], in assay [5] and in assay [6] was “inactive” each time. The result in assay [2] was inactive.

`CN(CC[C@@H](Oc1ccc(C(F)(F)F)cc1)c1ccccc1)CC(=O)O`: the Potency result in assay [1], in assay [3], in assay [4], in assay [5] and in assay [6] was “inactive” in each case. Moreover, the result in assay [2] was inactive.

`COc1cc(CC(=O)O)ccc1O`: the Potency entry in assay [1], in assay [3], in assay [4], in assay [5], in assay [6] and in assay [7] was “inactive” throughout. For the same compound, the outcome in assay [2] was inactive.

`CCCCCCCCCCCCCCSCC(=O)O`: the Potency entry in assay [1], in assay [3], in assay [4] and in assay [5] was “inactive” in each case. In assay [2], the result was inactive. The Potency in assay [6] is 11.9 µM (active).

`CC(/C=C/c1cccc(Oc2ccc(F)cc2)c1)N(O)C(N)=O` (centres undefined): the Potency entry in assay [1], in assay [3], in assay [4], in assay [5], in assay [6] and in assay [7] was “inactive” throughout. In assay [2], the result was inactive.

On to `C=CCN1CCc2c(cc(O)c(O)c2Cl)C(c2ccccc2)C1` (centres undefined), for which the Potency entry in assay [1], in assay [3] and in assay [4] was “inactive” each time. The result in assay [2] was inactive. Also, the figures for the Potency in assay [5] and in assay [6] were 20 µM (active) and 18.9 µM (active), respectively.

In the case of `O=C(O)c1cc(=O)cc(C(=O)O)[nH]1`, the Potency result in assay [1], in assay [3], in assay [4], in assay [5] and in assay [6] was “inactive” each time. The result in assay [2] was inactive.

Take `NC(Cc1cccc(-c2ccccc2CP(=O)(O)O)c1)C(=O)O` (centres undefined): the Potency result in assay [1], in assay [3], in assay [4], in assay [5] and in assay [6] was “inactive” each time. Also, the result in assay [2] was inactive.

As for `C[C@H]1CC2C3CCC4=CC(=O)C=C[C@]4(C)[C@@]3(Cl)[C@@H](O)C[C@]2(C)[C@@]1(O)C(=O)CO` (some centres undefined), the Potency result in assay [1], in assay [3], in assay [4], in assay [5] and in assay [6] was “inactive” in each case. Further, in assay [2], the result was inactive.

For `NC1CONC1=O` (centres undefined), the Potency entry in assay [1], in assay [3], in assay [4], in assay [5] and in assay [6] was “inactive” each time. Further, the outcome in assay [2] was inactive.

For the compound `CC1=C(C(=O)O)N2C(=O)[C@@H](NC(=O)C(N)C3=CCC=CC3)[C@H]2SC1` (some centres undefined), the Potency result in assay [1], in assay [3], in assay [4], in assay [5] and in assay [6] was “inactive” throughout. The outcome in assay [2] was inactive.

On to `COCc1nc2c([nH]1)c(=O)n(C)c(=O)n2CC(C)C`, for which the Potency entry in assay [1], in assay [3], in assay [4], in assay [5], in assay [6] and in assay [7] was “inactive” each time. Moreover, the outcome in assay [2] was inactive.

In the case of `COC1(C2=NCCN2)COc2ccccc2O1` (centres undefined), the Potency entry in assay [1], in assay [3], in assay [4], in assay [5] and in assay [6] was “inactive” throughout. Also, the outcome in assay [2] was inactive.

The values above are taken from PubChem BioAssay (NCATS).
